Vaccinia Venus: vaccinia inhibition (Venus reporter) | Vaccinia virus Venus reporter expression, fluorescence | Potency, µM (series often up to 36.5 µM), for the others: top-dose activity change, negative = inhibition, most hits filed as inhibitors | 330,000 compounds, 0.46% hits | AID 720580; calls by dose curve; tested in A549 cells; further: nearly all actives have a fitted effect of over 30% in size
AmpC inh detg: AmpC beta-lactamase inhibition with detergent present | AmpC hydrolysis of nitrocefin, absorbance 480 nm, 0.01% Triton | Potency, µM (top dose mostly 114 µM), without a hit: at the highest dose activity change, negative = inhibition, hits mostly inhibitors | 370,000 compounds, 0.041% hits | AID 485294;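 further: 0% = no-compound wells and -100% = no-enzyme wells; nearly all actives have a fitted effect of over 25% in size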
Target sequence (P00811 whole entry, looked up): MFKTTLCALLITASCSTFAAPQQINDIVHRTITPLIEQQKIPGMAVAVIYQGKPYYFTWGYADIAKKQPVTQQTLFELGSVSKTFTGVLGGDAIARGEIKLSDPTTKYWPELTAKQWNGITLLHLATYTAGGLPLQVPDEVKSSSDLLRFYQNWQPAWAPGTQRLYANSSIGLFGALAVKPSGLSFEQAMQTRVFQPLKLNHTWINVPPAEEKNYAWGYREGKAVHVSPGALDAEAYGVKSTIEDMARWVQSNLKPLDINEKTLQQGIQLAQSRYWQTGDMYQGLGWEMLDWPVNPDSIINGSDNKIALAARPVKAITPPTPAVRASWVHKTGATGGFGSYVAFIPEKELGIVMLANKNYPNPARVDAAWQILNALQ
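20 mM phosphate pH 7.0 + 0.01% (detergent screen) or 0.0001% Triton X-100; 5.3 nM AmpC reagent; cpd preinc 15 min RT; nitrocefin (800 uM stock) to start; A480 q20 s × 4 min; Activity was normalised to no-enzyme and no-compound control wells.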
Vaccinia mCherry: vaccinia inhibition (mCherry reporter) | Vaccinia virus mCherry reporter infection, fluorescence | 310,000 compounds, 0.63% hits | AID 720579 | Potency, µM (series often up to 36.5 µM), for inactives: top-dose activity change, negative = inhibition, actives largely listed as inhibitors; calls by dose curve; tested in A549 cells; further: nearly all actives have a fitted effect of over 35% in size
AmpC inh no detg: AmpC beta-lactamase inhibition without detergent; P00811; AmpC nitrocefin hydrolysis, absorbance 480 nm, 0.0001% Triton; Potency, µM (titrated, usually from 57.1 µM), for the others: top-dose activity change, negative = inhibition, most hits filed as inhibitors; 330,000 compounds, 0.52% hits; AID 485341;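 further: plate controls were no compound for no effect and no enzyme for full effect; nearly all actives have a fitted effect of over 20% in size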
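20 mM phosphate pH 7.0 + 0.01% (detergent screen) or 0.0001% Triton X-100; 5.3 nM AmpC reagent; cpd preinc 15 min RT; nitrocefin (800 uM stock) to start; A480 q20 s × 4 min; Activity was normalised to no-enzyme and no-compound control wells.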
Starred values were filed as active, the others as inactive; [ ] = remark or other dose. Rows were chosen to be rich in hits. Some 1.1% of all compounds tested hit in one or more screens of this group. Unless noted, the call rests on the fitted dose curve; in most records, active means well fitted curve in the direction sought with a large enough effect; inconclusive means small, poorly fitted or top-dose-only effect, or another doubt; inactive means no such curve, though single readings can be large; an effect the other way counts as inactive or inconclusive. Unless noted, on the % scale 0 is the no-effect control and ±100 the full control effect; potency means the concentration at half of the fitted maximal effect.

How did COc1ccc(CN2CCC3(CCC(CNC(=O)C4CCCO4)O3)CC2)c(C)c1C (stereo not drawn) do in these assays?
Vaccinia Venus: 44.7%; Vaccinia mCherry: -1.0%

How did O=[N+]([O-])c1ccc(O)c(CNCc2ccccc2)c1 do in these assays?
Vaccinia Venus: -4.9%; Vaccinia mCherry: -7.4%

Results for COc1ccc(/C=N/Nc2nccnc2Cl)c(OC)c1 ?
Vaccinia Venus: -1.3%; AmpC inh detg: -5.6%; Vaccinia mCherry: -5.4%; AmpC inh no detg: -22.1%

What do the screens show for `O=[N+]([O-])c1ccc(CNCc2cc(Cl)ccc2O)cc1`?
Vaccinia Venus: -21.2%; AmpC inh detg: -3.7%; Vaccinia mCherry: -20.5%; AmpC inh no detg: 3.16µM*

How did CCN(CC)S(=O)(=O)c1cccc(NC(=O)CN2C(=O)c3ccc([N+](=O)[O-])cc3C2=O)c1 do in these assays?
Vaccinia Venus: -16.6%; AmpC inh detg: inconclusive; Vaccinia mCherry: -5.2%; AmpC inh no detg: 8.91µM*

How did CCN(CC)C(=O)[C@H]1C[C@H](CC(=O)NCc2cccc(C(F)(F)F)c2)C(=O)N2CCc3c([nH]c4cc(-c5ccco5)ccc34)[C@]12C do in these assays?
Vaccinia Venus: 11.2µM*; Vaccinia mCherry: 11.2µM*; AmpC inh no detg: 92.1%

How did COc1ccc(OC)c(C(=O)N2CCc3c(cnc(C)c3CNS(=O)(=O)N(C)C)C2)c1 do in these assays?
Vaccinia Venus: -9.7%; Vaccinia mCherry: -11.5%

Results for CCOC(=O)c1c(C)[nH]c(C(=O)C(C)Sc2ccc(Cl)cc2)c1C (stereo not drawn) ?
Vaccinia Venus: 7.08µM*; AmpC inh detg: -4.1%; Vaccinia mCherry: -12.4%[1.46 µM]; AmpC inh no detg: -44.4%

Results for Cc1ccccc1NC(=S)NC(=O)/C=C/c1ccco1 ?
Vaccinia Venus: -1.8%; AmpC inh detg: -3.3%; Vaccinia mCherry: -2.0%; AmpC inh no detg: 5.62µM*

How did Cc1ccc(S(=O)(=O)NC23CC4CC(CC(C4)C2)C3)cc1 do in these assays?
AmpC inh detg: 2.7%; AmpC inh no detg: -12.9%

How did C[C@@H]1CN(Cc2ccc3c(c2)CN(Cc2cn[nH]c2-c2ccccc2)CCO3)C[C@H](C)O1 do in these assays?
Vaccinia Venus: -4.7%; Vaccinia mCherry: -13.7%

How did Cc1ccc(NC(=O)Nc2cc(S(=O)(=O)N(C)C)ccc2C)cc1 do in these assays?
AmpC inh detg: -7.6%; AmpC inh no detg: 25.1µM*

How did CC[C@H](C)[C@@H]1OC(=O)[C@@H](C)[C@@H](CC)NC(=O)[C@H](C)N(C)C(=O)C(C)(C)C(=O)C(C)NC(=O)[C@H](Cc2ccccc2)N(C)C(=O)[C@H](C(C)C)N(C)C(=O)CNC(=O)[C@H](CC(C)C)N(C)C(=O)CNC1=O (stereo partly drawn) do in these assays?
Vaccinia Venus: 2.24µM*; Vaccinia mCherry: 2µM*

What do the screens show for `COc1cc(OC)cc(-c2c(C#Cc3ccsc3)c3cc(-c4cc(OC)c(OC)c(OC)c4)ccc3n2C)c1`?
Vaccinia Venus: -21.9%; Vaccinia mCherry: inconclusive; AmpC inh no detg: -10.0%

Results for Cc1cc(=O)c(C(=O)N(C)CCc2ccccn2)c2n1-c1ccccc1SC(c1ccsc1)C2 (stereo not drawn) ?
Vaccinia Venus: 15.9%; Vaccinia mCherry: 0.6%

How did O=C(CCS(=O)(=O)c1ccc(F)cc1)Nc1nnc(-c2ccco2)o1 do in these assays?
Vaccinia Venus: inconclusive; AmpC inh detg: inconclusive; Vaccinia mCherry: inconclusive; AmpC inh no detg: -14.6%

How did O=C(NNC(=O)C12CC3CC(CC(C3)C1)C2)c1cnccn1 do in these assays?
Vaccinia Venus: -11.6%; AmpC inh detg: -0.6%; Vaccinia mCherry: -28.1%; AmpC inh no detg: -14.5%

What do the screens show for `O=C(COc1ccc2ccccc2c1)N1CCN(Cc2c[nH]c3ccccc23)CC1`?
Vaccinia Venus: inconclusive; AmpC inh detg: -10.2%; Vaccinia mCherry: inconclusive; AmpC inh no detg: 102.4%

How did c1ccc(Oc2nc(-c3ccccn3)nc3ccccc23)cc1 do in these assays?
Vaccinia Venus: inconclusive; AmpC inh detg: -6.9%; Vaccinia mCherry: inconclusive; AmpC inh no detg: 49.2%

How did COc1ccc(/C=N/Nc2nnc(C)n2N)cc1OC(C)=O do in these assays?
Vaccinia Venus: inconclusive; AmpC inh detg: -9.7%; Vaccinia mCherry: 22.4µM*; AmpC inh no detg: -6.2%

Results for Nc1nc(SCc2ccccc2Cl)nc2nc3c(cc12)CCCC3 ?
Vaccinia Venus: -14.3%; AmpC inh detg: -0.9%; Vaccinia mCherry: -15.7%; AmpC inh no detg: -27.5%

Results for Cc1ccc(OCCn2c(C3CC(=O)N(Cc4ccc(F)cc4)C3)nc3ccccc32)c(C)c1 (stereo not drawn) ?
Vaccinia Venus: inconclusive; AmpC inh detg: 4.0%; Vaccinia mCherry: -10.2%

How did Cc1cnc(C(=O)NCc2c(C)ncc3c2CCN(C(=O)/C=C/c2cccs2)C3)cn1 do in these assays?
Vaccinia Venus: -5.7%; Vaccinia mCherry: -13.9%

Results for COC(=O)[C@@H]1CCCN1Cc1ccc2c(c1)CN(Cc1cccc(Cl)c1)CCO2 ?
Vaccinia Venus: -3.3%; Vaccinia mCherry: -9.6%

How did COc1ccccc1N=Nc1ccc(O)c2ncccc12 do in these assays?
Vaccinia Venus: inconclusive; AmpC inh detg: -7.0%; Vaccinia mCherry: inconclusive; AmpC inh no detg: -11.0%

What do the screens show for `Cc1c(N/N=C(\C#N)C(=O)c2ccccc2)c(=O)n(-c2ccccc2)n1C`?
Vaccinia Venus: -26.8%; AmpC inh detg: -12.9%; Vaccinia mCherry: 12.6µM*; AmpC inh no detg: -14.8%

What do the screens show for `CN(C)CCN(C)Cc1ccccc1Sc1cccc2ccccc12`?
Vaccinia Venus: inconclusive; AmpC inh detg: -1.4%; Vaccinia mCherry: 12.6µM*; AmpC inh no detg: 241.4%

How did Cc1ccccc1NC(=O)c1sc(Cl)nc1C do in these assays?
Vaccinia Venus: inconclusive; AmpC inh detg: -7.7%; Vaccinia mCherry: 10µM*; AmpC inh no detg: -5.7%

How did CC1CC(C)(O)CC(C(O)CC2CC(=O)NC(=O)C2)C1=O (stereo not drawn) do in these assays?
Vaccinia Venus: 35.5µM*; Vaccinia mCherry: inconclusive

Results for COC(=O)c1cc(NC(=O)c2ccc(Cn3cc(Cl)cn3)o2)cc(C(=O)OC)c1 ?
Vaccinia Venus: -1.7%; AmpC inh detg: 8.3%; Vaccinia mCherry: -12.4%; AmpC inh no detg: -27.6%

What do the screens show for `COC(=O)C1CCN(c2c([N+](=O)[O-])cc(C(F)(F)F)cc2[N+](=O)[O-])CC1`?
Vaccinia Venus: -13.9%; AmpC inh detg: 2.8%; Vaccinia mCherry: inactive; AmpC inh no detg: 0.251µM*

Results for COc1ccc(NC(=O)NNC(=O)c2cc3ccccc3cc2O)cc1 ?
AmpC inh detg: 0.9%; AmpC inh no detg: inconclusive

How did CN(c1cccc(Cl)c1)S(=O)(=O)c1cccc(C(=O)Nc2nc3ccccc3[nH]2)c1 do in these assays?
Vaccinia Venus: 11.2µM*; AmpC inh detg: -8.9%; Vaccinia mCherry: inconclusive; AmpC inh no detg: -42.3%

What do the screens show for `O=C(NC(=S)Nc1ccccc1O)c1cncc(Br)c1`?
Vaccinia Venus: inconclusive; Vaccinia mCherry: 14.1µM*

What do the screens show for `COc1cc(C#Cc2c(-c3cncn3C)n(C)c3ccc(-c4cc(OC)c(OC)c(OC)c4)cc23)cc(OC)c1`?
Vaccinia Venus: 11.2µM*; Vaccinia mCherry: inconclusive; AmpC inh no detg: 43.0%

How did Cc1ccc(C(=O)N(Cc2cc3cc4c(cc3nc2N2CCOCC2)CCC4)CC2CCCO2)s1 (stereo not drawn) do in these assays?
Vaccinia Venus: -3.8%; Vaccinia mCherry: -6.1%

Source: PubChem BioAssay
